Compound activity (PubChem BioAssay)
Shown are actives, neighbours in structure and some others; about 7.3% of the full set was active somewhere.
VACV Venus inh = vaccinia inhibition (Venus reporter) | Vaccinia virus Venus reporter expression, fluorescence | Potency, µM (series often up to 36.5 µM), for the others: top-dose activity change, negative = inhibition, most hits filed as inhibitors | 0.46% of 330,000 active | AID 720580; calls by dose curve; tested in A549 cells; note: potency is the fitted concentration of half-maximal effect; nearly all actives have a fitted effect of over 30% in size
HCMV antiviral = blocks human cytomegalovirus replication; 4.5% of 410,000 active; activity change, negative = inhibition, % at 57.5 µM; HFF cells, HCMV-luciferase reporter, 72 h; stronger effect = lower value; AID 1259415; in the data active = activity change below about -60%; inconclusive = no clear call, values can overlap the other calls; inactive = above about -39%
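Cell-based, HFFs, 1000 cells/well, 16 h 37C; cpds in DMSO + HCMV-luc, MOI 1 PFU/cell; 72 h 37C; OneGlo luminescence after 5 min RT; norm. to buffer vs Salinomycin 10uM.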
VACV mCherry inh = vaccinia inhibition (mCherry reporter); Vaccinia virus mCherry reporter infection, fluorescence; Potency, µM (doses to about 36.5 µM), without a hit: at the highest dose activity change, negative = inhibition, hits mostly inhibitors; 0.63% of 310,000 active; calls by dose curve; tested in A549 cells; note: potency is the fitted concentration of half-maximal effect; nearly all actives have a fitted effect of over 35% in size
HCV inh = HCV inhibition; 3.4% of 340,000 active; Huh7.5.1 HCVcc-Cre infection, luciferase reporter, 44 h; AID 651820; Potency, µM (series often up to 41.8 µM), for inactives: at the highest dose activity change, negative = inhibition, usual class: inhibitors; active = well fitted inhibition curve with a large enough effect; inconclusive = small, poorly fitted or top-dose-only effect, or another doubt; inactive = no such curve, though single readings can be large or run the other way; note: potency is the fitted concentration of half-maximal effect
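HCVcc-Cre virus at an moi near 0.5 was added right after compound to cells cultured 4 h from seeding (1,000 cells/well). Luciferase activity was determined 44 h later, 15 min after substrate addition at RT.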
FMDV inh = foot and mouth disease virus antiviral activity; FMDV antiviral cell-based qHTS; Potency, µM (doses to about 57.9 µM), for the others: top-dose activity change, negative = inhibition, usual class: inhibitors; 1.2% of 410,000 active; calls by dose curve; tested in HEK293T cells; note: read-out not given here; potency is the fitted concentration of half-maximal effect; nearly all actives have a fitted effect of over 45% in size
Starred values were filed as active, the others as inactive; i = inactive; ? = inconclusive; · = no result shown. % is set by controls: 0 for no effect and ±100 for the full control effect.

SMILES	VACV Venus inh	HCMV antiviral	VACV mCherry inh	HCV inh	FMDV inh
COc1cc(/C=C/c2nc3ccccc3nc2/C=C/c2cc(OC)c(OC)c(OC)c2)cc(OC)c1OC	-18.3%	·	21.1%	·	·
Cc1ccc2nc(NC(=O)C3CCN(S(=O)(=O)c4cccs4)CC3)sc2c1	·	-93.8*	·	12.6µM*	?
CC12CC[C@H]3[C@@H](CCC4(O)C[C@H](O)CCC34/C=N/NC(=O)Cc3ccccc3)C1(O)CCC2C1=CC(=O)OC1 (stereo partly specified)	?	-65.7*	?	8.0%	11.1%
CCC(=O)N1CCc2cc(S(=O)(=O)N3CCN(c4ccccc4F)CC3)ccc21	0.3%	-0.5	-1.8%	·	-3.2%
CC(C)Cc1nc2sc3c(SCC(N)=O)ncnc3c2c2c1CCC2	·	1.6	·	1.2%	-1.9%
CC(=O)c1ccc(NC(=O)CCc2c(C)nn(-c3ccc4nnc(C)n4n3)c2C)cc1	-11.0%	-2.6	-7.1%	·	-5.9%
CC(C)(C)c1ccc(C(=O)NCCOc2ccccc2)cc1	-9.8%	?	-3.0%	-2.5%	20µM*
Cc1ccc(NC(=O)COC(=O)c2ccccc2OCC(=O)N(C)C)cc1	-10.7%	·	-3.6%	·	·
O=C(CCC1N=C2c3ccccc3N=C(SCc3ccc(Cl)cc3)N2C1=O)N1CCN(c2ccccc2)CC1 (stereo unspecified)	-3.6%	14.4	0.8%	·	-5.2%
CCn1cc(C(=O)NCc2cccc(C(F)(F)F)c2)c(=O)c2ccc(C)nc21	·	-69.4*	·	9.4%	-24.7%
COc1ccc(C(=O)/C=C/c2ccc(N3CCCCC3)c([N+](=O)[O-])c2)cc1	-4.0%	-30.7	-7.9%	?	-21.1%
CCCCCc1cc(=O)oc2c(C(CCN3CCCC(C)C3)c3ccc(N(C)C)cc3)c(OC)cc(OC)c12 (stereo unspecified)	?	·	11.2µM*	-14.6%	-12.0%
NC(=O)NC(=O)C(c1ccccc1)N1CCN(S(=O)(=O)Cc2ccccc2)CC1 (stereo unspecified)	-5.3%	-87.6*	-2.3%	20.6%	-0.7%
O=[N+]([O-])c1ccc(NN=Cc2ccc(O)cc2)nc1	-2.2%	7.5	?	-22.5%	-16.6%
CCn1cc2nc(SCC(=O)Nc3ccccc3C(F)(F)F)n(Cc3ccc(C)cc3)c(=O)c2n1	-24.0%	-12.8	-14.6%	·	?
O=C(Nc1ccccc1)N[C@H]1CC[C@@]23CCCN2C(=O)CCC[C@H]3C1Cc1ccccc1 (stereo partly specified)	·	-17.1	·	·	·
Cc1ccc(S(=O)(=O)N2CCOCC2)cc1NC(=O)COc1ccc(C(=O)c2ccccc2)cc1	·	20.6	·	10µM*	20µM*
CCc1ccc(C(O)(C(C)C)C(CN2CCOCC2)c2ccccc2)cc1 (stereo unspecified)	·	-76.6*	·	?	0.0%
O=S(=O)(NCc1cccs1)c1ccc(Br)cc1	·	?	·	5.5%	95.2%
N#C/C(=C\c1cccc(Oc2ccccc2)c1)C(=O)N1CCOCC1	-17.5%	-16.8	-4.2%	3.5%	35.5µM*
NC(c1csc(Nc2ccc(C(F)(F)F)cn2)n1)C1CCCCC1 (stereo unspecified)	?	-102.0*	?	·	-28.2%
CC(=O)c1cccc(NS(=O)(=O)c2c(C)noc2C)c1	-3.8%	40.4	-14.5%	17.0%	31.1%
Cc1ccc(Nc2nc(NCc3ccccc3)nc3ccsc23)c(C)c1	?	-62.0*	?	·	?
CC1CCCCC1NC(=O)CN1C(=O)NC(Cc2ccccc2)(Cc2ccccc2)C1=O (stereo unspecified)	-7.3%	0.3	-9.5%	-15.3%	5.5%
O=C(CSc1c2c(nc3ccccc13)CCC2)Nc1ccc(F)cc1F	-3.4%	-18.7	-13.8%	·	-20.4%
SMILES	VACV Venus inh	HCMV antiviral	VACV mCherry inh	HCV inh	FMDV inh
CC(=O)c1ccc(N2CCN(C(=O)c3cc(-c4cccnc4)nc4ccc(Br)cc34)CC2)cc1	1.3%	-24.1	0.7%	?	4.6%
Nc1ccc2c(c1)N1CCN=C1S2	·	-34.8	·	4.1%	1.8%
O=C(CSc1nc2c(c(=O)[nH]1)CCCC2)Nc1ccc(Br)cc1	-3.1%	-7.5	-9.0%	·	-19.8%
Cc1ccccc1Cc1c(C)nc2c(-c3ccccc3)c(C)[nH]n2c1=O	-20.9%	-36.8	?	·	?
c1ccc2c(-c3[nH]ncc3CNCCCn3ncc4ccccc43)cccc2c1	-14.2%	?	-25.2%	10µM*	?
CC12CCC(C(=O)N(CCCCN3CCN(c4ccccn4)CC3)C1=O)C2(C)C (stereo unspecified)	·	-28.2	·	-3.8%	-22.7%
COc1ccc(-c2sc3ccc(N4CCOCC4)cc3c2C#CC2(O)CCCCC2)cc1	?	64.5	?	2.82µM*	?
Cc1ccccc1Nc1nc(N)c(C(=O)c2ccccc2Cl)s1	?	-68.9*	?	·	-13.1%
O=C(Cn1c(-c2cccs2)cc2cc(F)ccc21)NCCCN1CCN(c2ccccc2F)CC1	-19.4%	?	-22.2%	·	-28.9%
CCNS(=O)(=O)c1ccc(CCC(=O)Nc2cc(Cl)ccc2Oc2ccccc2)cc1	?	?	?	10µM*	?
COc1ccc(C(=O)c2sc(Nc3ccccc3)nc2N)cc1OC	?	-92.1*	?	-25.5%	?
Cc1ccc(C)c(S(=O)(=O)NCc2nc(N3CCCC3)c3cc(Cl)ccc3n2)c1	-4.7%	·	-9.0%	·	-1.2%
CC1CCCCC1N(C)C1CCN(C(=O)CNC(=O)/C=C/c2cccc(Cl)c2)CC1 (stereo unspecified)	·	-100.0*	·	?	-1.6%
O=C1c2ccccc2C(=O)C12OC2c1ccc(Cl)cc1Cl (stereo unspecified)	0.0%	-9.2	-14.5%	-3.7%	28.2µM*
O=[N+]([O-])c1ccc(O)c(/C=N/Nc2nc3ccccc3[nH]2)c1	?	-99.2*	8.91µM*	11.2µM*	11.4%
Cc1ccccc1NC(=O)CN(C)S(=O)(=O)c1cccc2nsnc12	-6.3%	-5.8	-0.3%	·	6.6%
O=[N+]([O-])c1ccc(NN=Cc2ccc(O)cc2O)nc1	?	-97.6*	1.41µM*	?	13.0%
Cc1cccc(C(=O)Nc2nc(-c3nnn(-c4cc(F)ccc4F)c3C)ns2)c1	-26.1%	-26.1	-18.7%	·	-15.5%
C#CCOc1ccc(C2C(C(=O)OC)=C(C)NC3=C2C(=O)c2ccccc23)cc1OCC (stereo unspecified)	-11.2%	?	-10.0%	·	-21.5%
COC(=O)C(Sc1ccc(Cl)cc1)C1SC(=S)N(Cc2ccccc2)C1=O (stereo unspecified)	-18.1%	-5.2	-9.4%	·	31.6µM*
CCc1nnc2c3ccccc3nc(Nc3ccccc3OC)n12	3.5%	-10.6	-8.6%	·	-17.3%
CC(C)(C)c1ccc(C(=O)NCCOc2ccccc2F)cc1	-19.2%	-69.5*	-11.9%	-3.4%	35.5µM*
Cc1cc(=O)oc2cc(OCCc3ccccc3)ccc12	2.0%	20.3	?	?	28.3%
Cc1ccc(OC(C)C(=O)N2CC(=O)Nc3ccccc32)c(C)c1 (stereo unspecified)	-10.8%	32.5	-17.8%	9.6%	1.5%
N=c1n(CC(=O)c2ccc([N+](=O)[O-])cc2)c2ccccc2n1Cc1ccc(Cl)cc1	·	-12.9	·	-8.2%	-2.5%
Cc1cccc(CS(=O)(=O)CC2Nc3ccc(C(=O)NCc4ccccc4Cl)cc3NC2=O)c1 (stereo unspecified)	-0.6%	-32.8	-12.2%	·	-11.6%
C/C(CC(=O)Nc1ccccn1)=N\NC(=O)c1ccccc1O	-11.8%	-91.2*	3.98µM*	7.08µM*	29.0%
O=C(NNC(=O)c1cccs1)c1ccccc1	-10.8%	-6.7	i	7.3%	26.8%
